Measured values reported in the supplement of paper PMC12067093, “Discovery and optimisation of a covalent ligand for TRIM25 and its application to targeted protein ubiquitination” (Chemical Science, 2025).
About 21,000 targets were measured; listed, in parts, are those with the largest changes and a random draw of the rest.

Compound: CC1Cc2ccccc2N1C(=O)C1CCCN(C1)C(=O)CCl (mixture of isomers) [TRIM25 ligand 11 (diastereomer mixture)]
Assay: probe-labelled cysteine peptide fold change vs DMSO (competition) (log2 fold change); higher = less target engagement (more negative = stronger competition)
Conditions: THP-1, incubation time: 4 h
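Note: competitive chemoproteomic profiling in live THP-1 cells with an iodoacetamide desthiobiotin (IA-DTB) probe, comparing probe-labelled peptide intensities in compound-treated cells against DMSO-treated controls.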

Row | Target | probe-labelled cysteine peptide fold change (10 µM) | probe-labelled cysteine peptide fold change (50 µM)
1 | MLST8_Q9BVC4_107_WMYTGGEDCTAR (UniProt Q9BVC4) | 0.0109 | -0.0842
2 | MIF_P14174_81_LLCGLLAER (UniProt P14174) | -0.156 | -0.117
3 | MDH2_P40926_93_GCDVVVIPAGVPR (UniProt P40926) | -0.0615 | 0.0728
4 | MYCBP2_O75592_3786_NITINCVK (UniProt O75592) | -0.237 | 0.117
5 | MCM2_P49736_624_CTVIAAANPIGGR (UniProt P49736) | 0.0682 | 0.0292
6 | MTMR1_Q13613_438_TSVVVHCSDGWDR (UniProt Q13613) | 0.559 | -0.0364
7 | MORC3_Q14149_717_QCHMFTDQIK (UniProt Q14149) | -0.0943 | 0.000884
8 | MED14_O60244_1433_QGECTIFAAVR (UniProt O60244) | 0.177 | 0.249
9 | MDN1_Q9NU22_1400_TTICQVFAALANQK (UniProt Q9NU22) | 0.156 | 0.0599
10 | MDN1_Q9NU22_3690_LLGSQLLACTLSHNTLFGEAPSDLMVKPDGPYDFYQHPNVPEAR (UniProt Q9NU22) | 0.00494 | 0.105
11 | MYO9B_Q13459_152_QQADFDDLCNLPELTEGNLLK (UniProt Q13459) | -0.135 | -0.0276
12 | METTL5_Q9NRN9_107+110_NAEEFELTNIDMVQCDVCLLSNR (UniProt Q9NRN9) | -0.067 | -0.00432
13 | NADK2_Q4G0N4_311_SSGLNLCTGTGSK (UniProt Q4G0N4) | -0.0288 | -0.0319
14 | MBIP_Q9NS73_243_DCGNQAVEER (UniProt Q9NS73) | -0.0155 | -0.0072
15 | MAN2C1_Q9NTJ4_871_WMDLSEHGFGLALLNDCK (UniProt Q9NTJ4) | 0.38 | 0.327
16 | MKNK2_Q9HBH9_136_EVEMLYQCQGHR (UniProt Q9HBH9) | 0.495 | 0.556
17 | MICALL1_Q8N3F8_194_CSSTLLPGAYENGPEEGTFVCAEHCAR (UniProt Q8N3F8) | 0.154 | -0.0569
18 | MYH9_P35579_896_LQLQEQLQAETELCAEAEELRAR (UniProt P35579) | -0.566 | -0.0747
19 | MOB4_Q9Y3A3_134_HTLDGAACLLNSNK (UniProt Q9Y3A3) | -0.19 | -0.629

Row | Target | probe-labelled cysteine peptide fold change (10 µM) | probe-labelled cysteine peptide fold change (50 µM)
20 | MACF1_Q9UPN3_3619_QQNTCHQQLEDLCSWVGQAER (UniProt Q9UPN3) | -0.474 | 0.118
21 | MOGS_Q13724_137_HTCEQGDGVGPYGWEFHDGLSFGR (UniProt Q13724) | -0.0183 | -0.127
22 | MFN1_Q8IWA4_513_LCSDFQEDIVFR (UniProt Q8IWA4) | 0.257 | 0.355
23 | MTREX_P42285_983_LEIDEETYLSSFKPHLMDVVYTWATGATFAHICK (UniProt P42285) | 0.115 | -0.0469
24 | MYH9_P35579_671_CIIPNHEKK (UniProt P35579) | -0.608 | -0.373
25 | MIS12_Q9H081_133_YKTELCTK (UniProt Q9H081) | -0.0461 | 0.0357
26 | MTM1_Q13496_242_CSQPLVGMSGKR (UniProt Q13496) | -0.862 | -0.255
27 | MED7_O43513_223_DAALCVLIDEMNERP (UniProt O43513) | 0.0565 | -0.131
28 | MDN1_Q9NU22_1394_ALEFGEPVLLVGDTGCGK (UniProt Q9NU22) | -0.0161 | 0.145
29 | MTA2_O94776_106_CSVTLLNETDILSQYLEK (UniProt O94776) | 0.0256 | 0.178
30 | MAPRE2_Q15555_279_EIELLCQEHGQENDDLVQR (UniProt Q15555) | -0.0442 | -0.23
31 | MGMT_P16455_145_GNPVPILIPCHR (UniProt P16455) | -0.499 | -1.05
32 | MAP4_P27816_635_CSLPAEEDSVLEK (UniProt P27816) | -0.069 | -0.135
33 | MATR3_P43243_296_GYPHLCSICDLPVHSNK (UniProt P43243) | -0.0503 | 0.00253
34 | MED13L_Q71F56_1457_LGQHKPICK (UniProt Q71F56) | -0.182 | -0.263
35 | NCAPH_Q15003_114_FTNTQITEHYSTCIK (UniProt Q15003) | 0.199 | -0.135
36 | LYST_Q99698_3649_LCYVQSLAGHK (UniProt Q99698) | 0.0365 | -0.124
37 | MPG_P29372_56_AGQPHSSSDAAQAPAEQPHSSSDAAQAPCPR (UniProt P29372) | 0.193 | -0.822
38 | MKI67_P46013_773_EQPQLTSTCHIAISNSENLLGK (UniProt P46013) | 0.234 | -0.0412
